HIF activator: HIF pathway transcriptional activation | U2OS HRE-luciferase reporter, luminescence; normalized: DMSO 0%, desferrioxamine 100% | activation, % at 7.5 µM (by protocol) | 300,000 tested, 0.32% active | AID 1910;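 active = mean activation of at least 10% of the iron chelator positive control signal, with at least half of replicates also reaching 10%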
GC-B act: GC-B (human) receptor activation; AID 1920062; activation, % at 10 µM; HEK293-GC-B cells, CNP EC30, cGMP TR-FRET; 0% at EC30 CNP, 100% saturating CNP; P20594; 370,000 tested, 0.11% active;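 active = activation at 10 µM reaching about 35% in either raw or pattern-adjusted values, limit read from the data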
GC-A act: GC-A (human) enzyme activation; P16066; HEK293 GC-A cells, cGMP TR-FRET, EC30 ANP; 0% at EC30 ANP, 100% saturating ANP; activation, % at 10 µM; 370,000 tested, 0.14% active; AID 1671463; in the data active = activation above about 40%
proKLK7 act: proKLK7 (human) activation, primary screen; P49862; purified proKLK7, EDANS-DABCYL substrate fluorescence; 100% is mature enzyme control, 0% vehicle; activation, % at 7 µM; 370,000 tested, 0.9% active; AID 652039;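 active = activation above the mean of all tested compounds plus 3 SD, computed per campaign excluding outliers beyond control limits, cut at about 13% in these data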
proKLK7 act conf: confirmation of human kallikrein-7 zymogen activators | activation, % at 7 µM | shares compounds with proKLK7 act | purified proKLK7, EDANS-DABCYL substrate fluorescence; scaled: vehicle 0, mature enzyme 100 | 3,200 tested, 68% active;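 active = activation, as change over the incubation, above the mean of all tested compounds plus 3 SD, cut at about 13% in these data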
EDANS interfere: optically interferes with EDANS-DABCYL signal, flagging KLK7 hits; 3,200 tested, 80% active; EDANS-DABCYL substrate fluorescence interference, no enzyme, 4 h; solvent 0%, active enzyme control 100%; activation, % at 7 µM; shares compounds with proKLK7 act; AID 686952;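 active = activation above the all-compound mean plus 3 SD, ignoring values outside control-based bounds, cut at about 4.8% in these data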;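 note: value is the 4 h activation minus the activation read at time zero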
EDANS interf: counter-screen for kallikrein-7 activators: EDANS-DABCYL interference, dose response; shares compounds with proKLK7 act; EDANS-DABCYL peptide fluorescence interference, no enzyme; EC50, µM; 250 tested, 20% active;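 active = compounds that raise the fluorescence signal in this interference counterscreen, with EC50 at or below 10 µM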;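 note: intact quenched peptide substrate alone read at 355 nm excitation and 520 nm emission; signal is fluorescence gain from T0 to T4 after four hours at room temperature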
* marks the source's active call; other numbers are inactive results. Rows were chosen to be rich in hits. Some 1.3% of all compounds tested hit in one or more screens of this group.

`CCCCN1C(=O)c2cccc3cc(O)cc(c23)C1=O` gave HIF activator -1, GC-B act -3, GC-A act 10, proKLK7 act 31*, proKLK7 act conf 48* and EDANS interfere 68*.
For CCOc1ccc(C(=O)/C=C/Nc2ccc(S(=O)(=O)Nc3cc(C)nc(C)n3)cc2)cc1 the results were HIF activator 0, GC-B act -5, GC-A act -4, proKLK7 act 147*, proKLK7 act conf 238* and EDANS interfere 177*.
CN1C(=O)SC(Nc2cccc3ccccc23)C1=O (stereo not given) was read as HIF activator -2, GC-B act 6, GC-A act -2, proKLK7 act 74*, proKLK7 act conf 88* and EDANS interfere 85*.
Screening Cc1ccc2oc(=O)cc(CN3CCOCC3)c2c1 returned HIF activator 0, GC-B act 7, GC-A act 2 and proKLK7 act 0.
`Cc1cccc(C2Nc3ccccc3C(=O)N2CCc2ccccc2)n1` (stereo not given) gave HIF activator 0, GC-B act -8, GC-A act -13, proKLK7 act 21*, proKLK7 act conf 6 and EDANS interfere 11*.
Screening CCc1cc(=O)oc2c3c(cc(OCC(=O)NCCCn4ccnc4)c12)OC(C)(C)CC3 returned HIF activator 0, GC-B act -21, GC-A act -26 and proKLK7 act 8.
CCCCNC(=O)CCC(=O)Nc1ccc2nc(N3CCN(C)CC3)cc(C)c2c1 was read as HIF activator 0, GC-B act 1, GC-A act -3 and proKLK7 act 1.
`CSc1ccccc1NC(=O)c1cc2c(=O)n3ccccc3nc2s1` gave HIF activator 1, GC-B act -2, GC-A act -8 and proKLK7 act 0.
`COc1ccc(-c2cc(-c3ccccc3)nc(=O)[nH]2)cc1` gave HIF activator 0, GC-B act 3, GC-A act -4, proKLK7 act 62*, proKLK7 act conf 31* and EDANS interfere 46*.
C=CCN(CC#Cc1ccc(C)cc1)Cc1ccc(OC)cc1OC was read as GC-B act 0, GC-A act -2 and proKLK7 act -1.
COc1ccc(-c2cn3nc(SCC(=O)NCC4CCCO4)ccc3n2)cc1 (stereo not given) was read as HIF activator 19*, GC-B act -4, GC-A act 3, proKLK7 act 95*, proKLK7 act conf 52* and EDANS interfere 70*.
`O=[N+]([O-])c1ccc(Cl)cc1C=NNc1ccccn1` gave GC-B act -2, GC-A act -5 and proKLK7 act 0.
O=C1C=CC(=O)N1Cc1ccncc1 was read as GC-B act 0, GC-A act 1 and proKLK7 act -3.
`CC(C)COc1ccc(C(=O)OCC(=O)NCc2cccs2)cc1` gave GC-B act 2, GC-A act -2 and proKLK7 act 0.
`CC(=O)OCCCN1C(=O)CCC12CCC(C)CC2` (stereo not given) gave GC-B act -2, GC-A act 1 and proKLK7 act -1.
`CN(CC#Cc1ccccc1)C(N)=NC(=O)/C=C/c1ccccc1` gave GC-B act 1, GC-A act -11 and proKLK7 act 1.
For CCOc1ccc(-c2cc(C(=O)NCCCN3CCOCC3)c3ccccc3n2)cc1 the results were HIF activator 2, GC-B act 4, GC-A act 6, proKLK7 act 18*, proKLK7 act conf 6 and EDANS interfere 9.6*.
O=C1c2ccccc2NC(c2ccc(O)cc2)N1Cc1ccco1 (stereo not given) was read as HIF activator 0, GC-B act -7, GC-A act -5, proKLK7 act 24*, proKLK7 act conf 9 and EDANS interfere 7.1*.
`COc1ccccc1CC(=O)NCCN1C(=O)C2C3C=CC(C3)C2C1=O` (stereo not given) gave GC-B act -2, GC-A act 3 and proKLK7 act 0.
COCCNC(=S)N(C)[C@H]1C[C@H]2c3[nH]c4ccccc4c3CCN2C(=O)[C@H]1[C@H](C)O was read as GC-B act 25, GC-A act 26, proKLK7 act 51*, proKLK7 act conf 33* and EDANS interfere 34*.
Screening COc1ccccc1Oc1coc2cc(OC(=O)N3CCOCC3)ccc2c1=O returned HIF activator 0, GC-B act 7, GC-A act 5 and proKLK7 act 1.
Cc1cc(C)c2nc(N3CCOCC3)c(C#N)cc2c1 was read as HIF activator -49, GC-B act -7, GC-A act -1 and proKLK7 act -1.
CN1CCN(Cc2c(O)ccc3cc(Br)ccc23)CC1 was read as HIF activator 0, GC-B act -2, GC-A act 6 and proKLK7 act -1.
Screening CCCC(=O)Nc1cccc(-c2cn3cccnc3n2)c1 returned HIF activator -1, GC-B act -1, GC-A act 3, proKLK7 act 30*, proKLK7 act conf 42* and EDANS interfere 45*.
Screening COc1cccc(/C=N/NC(=O)C(=O)N2CCCCCC2)c1OC returned HIF activator 0, GC-B act 0, GC-A act 1 and proKLK7 act 1.
`Cc1ccc(S(=O)(=O)c2c(N)n(CCCO)c3nc4ccccc4nc23)cc1` gave HIF activator 0, GC-B act 7, GC-A act 0, proKLK7 act 14*, proKLK7 act conf -46 and EDANS interfere -48.
Screening COC(=O)[C@]12C[C@H](CC(=O)NCC3CCCCC3)C(=O)N(CCC3=CCCCC3)C1=C[C@H](C1CCCC1)O[C@@H]2C returned GC-B act -5, GC-A act -4 and proKLK7 act 0.
`CCc1cc2c(-c3ccccc3)cc(=O)oc2c(CN2CCOCC2)c1O` gave HIF activator 0, GC-B act 2, GC-A act -1 and proKLK7 act 0.
COc1ccc(CN2CCC(CNC(=O)NCc3ccccc3)CC2)cc1 was read as GC-B act -12, GC-A act 3 and proKLK7 act 0.
`COc1ccc(-c2cc(C(=O)Nc3cc(S(N)(=O)=O)ccc3C)c3ccccc3n2)cc1OC` gave HIF activator -1, GC-B act 3, GC-A act -1 and proKLK7 act -7.
Screening COc1ccc(-c2c(C)oc3c(CN4CCCC(C)C4)c(O)ccc3c2=O)cc1OC (stereo not given) returned HIF activator 0, GC-B act 4, GC-A act -5 and proKLK7 act 7.
